Source: ChEMBL document CHEMBL1157539, “Thousands of chemical starting points for antimalarial lead identification” (Nature, 2010)

Experiments:
Type in all cases: functional
[1] = system: Plasmodium falciparum; assay: GSK_TCMDC: Inhibition of Plasmodium falciparum 3D7 in whole red blood cells, using parasite LDH activity as an index of growth. Test compounds present at 2uM
[2] = system: Plasmodium falciparum; assay: GSK_TCMDC: Inhibition of Plasmodium falciparum Dd2 in whole red blood cells, using parasite LDH activity as an index of growth. Test compounds present at 2uM
[3] = system: HepG2; assay: GSK_TCMDC: Percent inhibition of human HepG2 cell line. Test compounds present at 10uM.

Compound | Inhibition [1] [%] | Inhibition [2] [%] | Inhibition [3] [%]
COc1ccc2c(NN=Cc3cccc(F)c3)ccnc2c1 | 100 | 95 | 49
COc1ccccc1-c1[nH]c2ccccc2c1CN1CCC(c2c(C)cccc2C)CC1 | 96 | 13 | 49
O=C(Nc1ccc(-c2ccccc2)cc1)Nc1ccc2c(c1)CCNCC2.O=C(O)C(F)(F)F | 97 | 48 | 41
Cc1cc(C2CCN(CCCCNC(=O)c3ccc(-c4ccc(C(F)(F)F)cc4)cc3)CC2)c(C)cc1OCC(N)=O | 91 | 44 | 34
Cc1nc(N)nc(N)c1OCCCCOc1ccccc1.Cl.O | 94 | 4 | 62
CCOc1cc(C(=O)Nc2ccc3nc(N4CCN(C)CC4)cc(C)c3c2)cc(OCC)c1OCC | 97 | 50 | 14
Br.c1ccc(-c2nc(Nc3ccncc3)sc2-c2ccccc2)cc1 | 97 | 18 | 0
Cc1ccc(N2C(=O)C3C(C2=O)C2(c4ccccc4)C(=O)C3(c3ccccc3)C(c3ccccc3)=C2c2ccccc2)c(C)c1 (stereo not drawn) | 96 | 96 | 3
CCCCCCNC(=N)c1ccc2[nH]c(-c3ccc(O)cc3)nc2c1.Cl | 100 | 99 | 0
CC[C@H]1CN(Cc2cccc(O)c2)CC[C@H]1CCCc1ccnc2ccc(O)cc12 | 100 | 98 | 14
Nc1ncc(-c2ccsc2)c2ccc(-c3cnc[nH]3)cc12 | 100 | 70 | 31
